Many of the other results were omitted from the sample, so hits are more common in it than they were.
Shiga inhibitor: A qHTS for Small Molecule Inhibitors of Shiga Toxin; Vero cells, Shiga toxin protein synthesis inhibition reporter; inhibition, % at 38.7 µM; actives 9.2% (n = 290,000); AID 2315, 2010; in the data active = inhibition mostly above about 28%, no sharp cut-off; inactive = mostly below about 43%; also: 0% is about no effect
AmpC detergent: qHTS Inhibitors of AmpC Beta-Lactamase (assay with detergent). AmpC hydrolysis of nitrocefin, absorbance 480 nm, 0.01% Triton. P00811. actives 0.041% (n = 370,000). Potency, µM (doses to about 114 µM), for the others: top-dose activity change, negative = inhibition, usual class: inhibitors;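 also: potency is read from the fitted curve at half-maximal effect; 0% = no-compound wells and -100% = no-enzyme wells; nearly all actives have a fitted effect of over 25% in size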
Target sequence (P00811 whole entry, looked up): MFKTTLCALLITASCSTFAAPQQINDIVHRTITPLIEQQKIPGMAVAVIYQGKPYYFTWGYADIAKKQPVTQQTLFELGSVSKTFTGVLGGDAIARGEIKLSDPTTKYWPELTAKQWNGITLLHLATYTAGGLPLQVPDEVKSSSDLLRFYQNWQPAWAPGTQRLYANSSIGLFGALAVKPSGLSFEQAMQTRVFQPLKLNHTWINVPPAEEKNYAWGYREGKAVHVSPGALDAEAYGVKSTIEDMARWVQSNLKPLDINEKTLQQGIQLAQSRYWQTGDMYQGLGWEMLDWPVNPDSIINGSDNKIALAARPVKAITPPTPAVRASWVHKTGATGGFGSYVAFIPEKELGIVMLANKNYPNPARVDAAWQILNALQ
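AmpC (5.3 nM in the dispensed reagent) in 20 mM phosphate pH 7.0 with 0.01% (detergent screen) or 0.0001% Triton X-100 was preincubated with compounds for 15 min at room temperature. Nitrocefin was then added from an 800 uM solution, and hydrolysis was followed at 480 nm.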
AmpC inh no detg: qHTS Inhibitors of AmpC Beta-Lactamase (assay without detergent); AID 485341, 2010; AmpC nitrocefin hydrolysis, absorbance 480 nm, 0.0001% Triton; Potency, µM (highest dose often 57.1 µM), for inactives: at the top dose activity change, negative = inhibition, most hits filed as inhibitors; actives 0.52% (n = 330,000); P00811;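 also: potency is read from the fitted curve at half-maximal effect; plate controls were no compound for no effect and no enzyme for full effect; nearly all actives have a fitted effect of over 20% in size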
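20 mM phosphate pH 7.0 + 0.01% (detergent screen) or 0.0001% Triton X-100; 5.3 nM AmpC reagent; cpd preinc 15 min RT; nitrocefin (800 uM stock) to start; A480 q20 s × 4 min; Activity was normalised to no-enzyme and no-compound control wells.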
Cycloheximide cs: Cycloheximide Counterscreen for Small Molecule Inhibitors of Shiga Toxin; cell reporter, cycloheximide protein synthesis inhibition counterscreen; max response, %; actives 12% (n = 300,000); in the data active = max response mostly above about 13%, no sharp cut-off; inactive = mostly below about 14%; also: read at 38.3 µM for the half of the compounds with a filed dose; 0% is about no effect
NS1 function inh: qHTS Assay for Inhibitors of Influenza NS1 Protein Function | AID 2326, 2010 | actives 0.4% (n = 270,000) | Potency, µM (doses to about 46.1 µM), without a hit: top-dose activity, positive = more growth; calls by dose curve; also: potency is read from the fitted curve at half-maximal effect; actives are rising curves; nearly all actives have a fitted effect of over 50% in size
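A cell-based growth assay was used: compounds that relieve NS1-induced slow growth of budding yeast raise OD600. Assay medium was yeast nitrogen base with ammonium sulphate and -URA supplement, pH 6.0, with 2% galactose.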
Starred values were filed as active, the others as inactive; ? = inconclusive; . = not tested or not shown; + = active, no number; [ ] = remark or other dose. Unless noted, calls follow the shape of the dose curve; as a rule, active = well fitted curve in the direction sought with a large enough effect; inconclusive = small, poorly fitted or top-dose-only effect, or another doubt; inactive = no such curve, though single readings can be large; an effect the other way counts as inactive or inconclusive.

SMILES	Shiga inhibitor	AmpC detergent	AmpC inh no detg	Cycloheximide cs	NS1 function inh
COc1cc(/C=N/Nc2snc(SC)c2C#N)ccc1O	34.3	-0.2%	-34.3%	27.5*	22.0%
Cc1cccc(-c2cc3nc4c(c(N5CCCC(O)C5)n3n2)CCC4)c1 (stereo not given)	-4.7	?	96.3%	-1.9	-237.5%
COC(C(=O)Nc1ccc(NC(=O)C(OC)c2ccccc2)cc1)c1ccccc1 (stereo not given)	9.7	-3.8%	-0.2%	9.1	15.7%
Nc1n[nH]c2cc(=O)n(-c3cccc(C(F)(F)F)c3)nc12	-3.6	5.5%	-10.5%	7.1	.
Cc1ccc(-n2ccnc(NCc3cccs3)c2=O)cc1C	.	9.5%	.	.	.
CC(=O)Nc1cccc(-c2csc(Nc3ccccn3)n2)c1	90.3*	-13.6%	8.3%	44.5*	-35.7%
Cc1ccc(N(O)C(=O)NCCCCNC(=O)N(O)c2ccc(C)cc2)cc1	51.6*	2.6%	5.7%	35.9*	2.5%
COc1cccc(/C=C2/C(=O)NN(c3ccc(F)cc3)C2=O)c1	-1.3	-1.5%	-21.9%	-2.8	7.7%
CCOC(=O)C(CC(=O)c1ccccc1)CC(=O)c1ccccc1	112.6*	-0.9%	-9.4%	39.0*	-6.8%
COc1ccc(C2=CC(c3ccc(F)cc3)n3nnnc3N2)cc1 (stereo not given)	29.8	?	-21.8%	12.6	-7.5%
CCOc1ccc(NC(=O)CCc2c(C)nn(-c3ccc(N4CCCCC4)nn3)c2C)cc1	44.9*	0.6%	98.8%	27.2*	-9.5%
CCOc1cc(C2NN=C(c3ccccc3)S2)ccc1OCc1ccccc1Cl (stereo not given)	66.1*	-11.6%	-30.1%	45.3*	-22.9%
Cc1cccc(NC(=O)NCc2ccccn2)c1	51.3*	1.6%	-6.9%	26.7*	1.3%
CC(=O)Nc1ccc(NC(=O)/C=C/c2ccccc2)cc1	33.4*	-6.1%	-18.5%	24.9*	.
O=C(Nc1ccccc1C(=O)O)c1ccc(Br)o1	38.5*	-6.9%	-29.3%	21.3*	-4.6%
Cc1cc(Br)ccc1NC(=O)c1cn(C2CCCC2)c(=O)c2c1c1ccccc1n2C	.	17.1%	.	.	.
CC(C)c1ccc(/C=C/C(=O)CCC(=O)O)cc1	56.6	?	-21.1%	42.5*	.
Cc1ccc2c(c1)cc(C(=O)NCc1ccc(F)cc1)n2C	.	18.3%	.	.	.
O=C(CSc1nnc(-c2ccc(O)cc2)o1)Nc1ccc2c(c1)OCCO2	39.0*	1.6%	-32.7%	24.8*	11.8%
CC(C)(C)NC(=O)c1ccc(NC(=O)CSc2ccccc2)cc1	27.8	1.3%	-20.3%	15.1*	-7.8%
COc1cc(OC)c(C2Nc3ccccc3-c3nnc(SCc4ccccc4)nc3O2)cc1OC (stereo not given)	.	2.1%	.	.	.
COCCN(C(C)=O)c1nnc(-c2cnccn2)s1	-10.6	-10.3%	2.4%	3.6	-80.4%
O=C(c1cc2ncc(Br)cn2n1)N1CCN(C(=O)c2ccco2)CC1	-4.5	3.2%	-4.6%	-3.7	0.4%
COc1ccc(N2CCN(C(=O)COC(=O)Cc3c(F)cccc3Cl)CC2)cc1	.	?	36.7%	.	.
O=C(N/N=C/c1ccco1)c1cc(-c2ccccc2)n[nH]1	45.7*	1.8%	-24.3%	19.5*	8.0%
SMILES	Shiga inhibitor	AmpC detergent	AmpC inh no detg	Cycloheximide cs	NS1 function inh
C/C(=N/NC(=O)c1ccoc1C)c1ccc(N2CCOCC2)cc1	114.7*	-2.9%	0.4%	62.4*	4.9%
CN1C(=O)/C(=C/c2coc3ccc(O)cc3c2=O)SC1=S	-3.6	2.0%	-21.7%	-1.0	-1.2%
CCCCN(C(=O)c1ccncc1)c1c(N)n(CCC)c(=O)[nH]c1=O	.	.	-15.5%	.	.
O=c1cc(CNc2cc(Cl)ccc2Cl)nc2sccn12	28.0	?	-13.4%	29.3*	-10.2%
Cc1cc(C)n(CCc2nc(-c3ccc(F)cc3)cs2)n1	78.4*	7.8%	23.3%	36.4*	9.4%
CN(C)CCSc1nnc(-c2ccccc2)o1	57.0*	?	-0.6%	38.9*	4.3%
NC(=O)c1ccc(NC(=O)COc2cccc3ccccc23)cc1	-13.1	0.8%	-2.9%	-2.2	6.2%
CCOC(=O)c1cccc(NC(=O)CCc2ccccc2)c1	55.1	-0.5%	-35.2%	16.0*	-33.1%
CC(C)(C)C(=O)OCOP(=O)(OCOC(=O)C(C)(C)C)C(C)(Oc1ccc(O)cc1)P(=O)(OCOC(=O)C(C)(C)C)OCOC(=O)C(C)(C)C	2.0	.	.	16.1	.
Cc1ccc(CSCC(=O)NCCc2ccccc2)cc1	84.8	-13.1%	-4.4%	17.7*	.
Cc1nc(N2CCCC2)c2c(C(=O)N3CCN(c4cccc(C)c4C)CC3)c(C)oc2n1	.	17.7%	.	.	.
COc1ccc(-c2c(C)c3cc(OC(=O)N4CCOCC4)ccc3oc2=O)cc1	.	-1.7%	.	.	.
CCOc1ccc(/C(O)=C2\C(=O)C(=O)N(CCOCCO)C2c2ccccc2OC)cc1 (stereo not given)	-32.5	1.6%	-11.2%	-3.4	-0.6%
COc1ccc2c(c1)CC/C(=C\Nc1ccc3c(c1)OCO3)C2=O	38.2	-8.4%	10µM*	77.1*	-69.9%
CCOC(=O)Cc1csc(SCn2nnc3ccccc3c2=O)n1	5.9	-7.8%	-7.0%	8.7	-3.8%
Cc1ccc(-c2cnc3n2CCCCC3)cc1	14.4	-5.9%	-5.6%[11.4 µM]	2.2	.
c1csc(-c2nc(-c3ccc(-c4ccon4)s3)no2)c1	65.4*	-9.6%	-26.9%	56.1*	-5.5%
CN(C)CCN(C(=O)c1ccc2c(c1)OCCO2)c1nc2ccc(Cl)cc2s1	35.9	3.4%	-7.8%	26.5*	.
CC(/C=N/Nc1ncc(C)c(=O)[nH]1)=C\c1ccccc1	24.9	4.1%	-27.7%	13.3	.
Cc1nnc(NC(=O)c2oc3ccccc3c2C)s1	89.9*	-11.4%	-9.3%	36.0*	-11.0%
CC(C)OCCCNC(=O)CN1C(=O)COc2ccc(S(=O)(=O)N3CCOCC3)cc21	.	-12.7%	.	.	.
COc1ccc(OC)c(-c2cc(C(=O)N3CCCc4ccccc43)no2)c1	4.4	5.2%	2.6%	9.6	-47.3%
COc1cc(/C=N/Nc2nc3ccccc3[nH]2)cc(OC)c1O	73.5	-13.0%	-24.9%	18.0*	12.1%
CCOc1cc(/C=N/Nc2nn3cnnc3c3ccccc23)ccc1O	24.6	-3.2%	-32.2%	11.8*	5.0%
CCC(Sc1nc2cc(OC)c(OC)cc2c(=O)n1Cc1ccc(Cl)cc1)C(=O)NCCOC (stereo not given)	.	10.0%	.	.	.
COc1ccc(-c2nnc(SC(C)C(=O)Nc3ccc4c(c3)OCCO4)o2)cc1 (stereo not given)	+	-4.1%	-20.6%	35.0*	-1.5%

Source: PubChem BioAssay
